Data from PubChem BioAssay AID1159580 (chemical genetic matrix, 2015).
Several values for one entry are separate records, joined by “and”; a condition that tells them apart may be missing. Equal entries are not always repeated. The whole screen tested about 5,500 compounds, of which about 2,000 (36%) were called active. Not shown: some 18% with an inconclusive outcome. Rule as the data show it: active = normalized growth mostly below about 0.91 (no sharp cut-off); inconclusive = no clear call, values can overlap the other calls; inactive = mostly above about 0.92. The list shows a part of the results.

Experiment: chemical genetic growth profiling, strain panel (AID 1159580);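 also: tested at 20 µM; growth read once vehicle control cultures reached saturation at 30 °C; 1 = growth at the plate median or of vehicle wells; lower values mean less growth of the strain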
Settings: S. cerevisiae deletion strains, growth OD

Measured: normalized growth

CC(=O)Oc1ccc2c(c1)CCC1C2CC[C@]2(C)C(=O)CCC12 (some centres undefined)
inactive: locus YAL013W, strain DEP1, active compounds read low 0.985 | locus YAL021C, strain ccr4, active compounds read low 0.995 | locus YAL026C, strain drs2, active compounds read low 0.992 | locus YAL030W, strain snc1, active compounds read low 0.972 | locus YBL061C, strain skt5, active compounds read low 0.987 | locus YBR009C, strain hhf1, active compounds read low 0.986 | locus YBR021W, strain FUR4, active compounds read low 0.961 | locus YBR023C, strain chs3, active compounds read low 0.985 | locus YBR171W, strain sec66, active compounds read low 0.963 | locus YBR229C, strain ROT2, active compounds read low 1 | locus YBR231C, strain swc5, active compounds read low 0.984 | locus YBR279W, strain paf1, active compounds read low 0.98 | locus YCL011C, strain gbp2, active compounds read low 0.994 | locus YCL016C, strain dcc1, active compounds read low 0.997 | locus YCL029C, strain bik1, active compounds read low 1.03 | locus YCL061C, strain MRC1, active compounds read low 0.985 | locus YCL069W, strain vba3, active compounds read low 0.986 | locus YCR088W, strain abp1, active compounds read low 0.979 | locus YDL005C, strain med2, active compounds read low 0.959 | locus YDL035C, strain GPR1, active compounds read low 0.957 | locus YDL040C, strain nat1, active compounds read low 0.989 | locus YDL074C, strain BRE1, active compounds read low 0.911 | locus YDL101C, strain DUN1, active compounds read low 1 | locus YDL134C, strain PPH21, active compounds read low 0.977 | locus YDL185W, strain tfp1, active compounds read low 1 | locus YDL192W, strain arf1, active compounds read low 1.01 | locus YDR001C, strain nth1, active compounds read low 0.985 | locus YDR069C, strain doa4, active compounds read low 0.969 | locus YDR101C, strain arx1, active compounds read low 1.02 | locus YDR150W, strain NUM1, active compounds read low 0.994 | locus YDR159W, strain sac3, active compounds read low 0.979 | locus YDR162C, strain NBP2, active compounds read low 0.998 | locus YDR195W, strain ref2 0.942 | locus YDR297W, strain sur2, active compounds read low 0.99 | locus YDR318W, strain mcm21, active compounds read low 1.01 | locus YDR334W, strain swr1, active compounds read low 0.984 | locus YDR335W, strain msn5, active compounds read low 0.992 | locus YDR388W, active compounds read low 1.02 | locus YDR392W, strain spt3, active compounds read low 1.03 | locus YDR502C, strain sam2, active compounds read low 1.01 | locus YEL003W, strain gim4, active compounds read low 0.988 | locus YEL037C, strain rad23, active compounds read low 0.989 | locus YEL061C, strain CIN8 (second series), active compounds read low 0.977 | locus YEL061C, strain CIN8, active compounds read low 0.998 | locus YER015W, strain faa2, active compounds read low 0.964 | locus YER016W, strain bim1, active compounds read low 0.991 | locus YER110C, active compounds read low 1.01 | locus YER111C, strain swi4, active compounds read low 0.96 | locus YER155C, strain BEM2 (second series), active compounds read low 0.923 | locus YER155C, strain BEM2, active compounds read low 1.02 | locus YER167W, strain BCK2, active compounds read low 1.02 | locus YFR010W, strain ubp6, active compounds read low 0.985 | locus YGL078C, strain dbp3, active compounds read low 1.02 | locus YGL086W, strain mad1, active compounds read low 1 | locus YGL167C, strain pmr1, active compounds read low 0.98 | locus YGL173C, strain kem1, active compounds read low 0.981 | locus YGL227W, strain vid30, active compounds read low 0.987 | locus YGL240W, strain doc1, active compounds read low 0.95 | locus YGL248W, strain PDE1, active compounds read low 0.949 | locus YGL253W, strain hxk2, active compounds read low 0.995 | locus YGR135W, strain pre9, active compounds read low 1.01 | locus YGR229C, strain SMI1, active compounds read low 1.03 | locus YGR252W, strain gcn5, active compounds read low 0.887 | locus YHR013C, strain ard1, active compounds read low 1 | locus YHR027C, strain rpn1, active compounds read low 0.969 | locus YHR030C, strain SLT2, active compounds read low 1.01 and 0.944 | locus YHR079C, strain IRE1 (second series), active compounds read low 1.02 | locus YHR079C, strain IRE1, active compounds read low 0.933 | locus YHR094C, strain hxt1, active compounds read low 1.02 | locus YHR129C, strain ARP1, active compounds read low 1.01 | locus YHR142W, strain chs7, active compounds read low 0.978 | locus YHR200W, strain rpn10, active compounds read low 1.02 | locus YIL066C, strain RNR3, active compounds read low 0.944 | locus YIL073C, strain SPO22, active compounds read low 0.921 | locus YIL125W, strain kgd1, active compounds read low 1.01 | locus YIR030C, strain dcg1, active compounds read low 1.02 | locus YJL092W, strain hpr5, active compounds read low 0.981 | locus YJL095W, strain BCK1 (second series), active compounds read low 0.985 | locus YJL095W, strain BCK1, active compounds read low 0.92 and 0.928 | locus YJL115W, strain asf1, active compounds read low 0.978 | locus YJL129C, strain trk1, active compounds read low 0.984 | locus YJL134W, strain LCB3, active compounds read low 1.01 | locus YJL154C, strain vps35, active compounds read low 0.979 | locus YJL164C, strain tpk1, active compounds read low 0.996 | locus YJL166W, strain qcr8, active compounds read low 0.96 | locus YJL168C, strain set2, active compounds read low 1.01 | locus YJL187C, strain SWE1 (second series), active compounds read low 0.969 | locus YJL187C, strain SWE1, active compounds read low 0.981
active: locus YDR137W, strain rgp1, active compounds read low 0.808
